# Data: PubChem BioAssay (Tox21)
# Values joined by “and” are separate entries in the source; they are usually repeats but may differ in a detail not shown here. Equal entries are not always repeated. Inconclusive results are not listed. Entries that show only a call come without a potency. Some structures have more than one record in an assay (separate samples or runs), and their calls can disagree. Active and inactive are the calls of the source. Calls come from the whole dose curve.
# Experiment: qHTS assay to identify small molecule agonists of the AP-1 signaling pathway (AID 1159526)
# Details: ME-180 (cervical carcinoma) AP-1-bla reporter, beta-lactamase FRET ratio, 5 h; series mostly up to 76.8 µM; activation: at the top concentration
# Potency is the fitted concentration of half-maximal effect.
SMILES,Potency,activation
Cc1cccc(Nc2ccccc2C(=O)O)c1C,inactive,–
[Na+],inactive,–
Nc1cc(Cl)c(N)c(Cl)c1,–,-1.49% (inactive)
c1ccc2c(c1)[nH]c1ccccc12,inactive,–
CC(=O)Oc1c(C)c(C)c2c(c1C)CC[C@@](C)(CCC[C@H](C)CCC[C@H](C)CCCC(C)C)O2,inactive,–
O=C1OC2(c3ccccc31)c1cc(I)c(O)c(I)c1Oc1c2cc(I)c(O)c1I,inactive and 29.8 µM (active),–
O=C(CCCN1CCC(O)(c2ccc(Cl)cc2)CC1)c1ccc(F)cc1,–,-0.0102% [at 35.3 µM] (inactive)
CCO[Si](CCCNC(N)=O)(OCC)OCC,inactive,–
OC[C@H]1O[C@@H]2O[C@H]3[C@H](O)[C@@H](O)[C@@H](O[C@H]4[C@H](O)[C@@H](O)[C@@H](O[C@H]5[C@H](O)[C@@H](O)[C@@H](O[C@H]6[C@H](O)[C@@H](O)[C@@H](O[C@H]7[C@H](O)[C@@H](O)[C@@H](O[C@H]1[C@H](O)[C@H]2O)O[C@@H]7CO)O[C@@H]6CO)O[C@@H]5CO)O[C@@H]4CO)O[C@@H]3CO,–,0.0752% (inactive)
C=CN1CCCC1=O,inactive,–
C=C[C@H]1CN2CC[C@H]1C[C@H]2[C@H](O)c1ccnc2ccc(OC)cc12,inactive,–
CN(Cc1cnc2nc(N)nc(N)c2n1)c1ccc(C(=O)N[C@@H](CCC(=O)O)C(=O)O)cc1,inactive,–
O=C(O)CCCCCCCCCCCC(=O)O,inactive,–
Cc1ccc(N)c([N+](=O)[O-])c1,inactive,–
C[C@]12C=CC(=O)C=C1CC[C@H]1[C@@H]3C[C@@H](O)[C@](O)(C(=O)CO)[C@@]3(C)C[C@H](O)[C@@]12F,inactive,–
c1ccc2c(c1)ccc1cc3c(ccc4ccccc43)cc12,–,-0.177% (inactive)
C=C[C@H]1CN2CC[C@H]1C[C@@H]2[C@@H](O)c1ccnc2ccc(OC)cc12,inactive,–
Nc1cc([N+](=O)[O-])ccc1C(=O)O,inactive,–

SMILES,Potency,activation
FC(F)(F)C(Cl)Br (stereo unspecified),–,13.7% (inactive)
CCCN1C=CN(C)C1,–,8.79% (inactive)
CC1=CC(C)(C)Nc2ccccc21,inactive,–
C1COCCN1,inactive,–
O=C(O)c1ccc(O)cc1,inactive,–
COC(=O)C(C)Oc1ccc(Oc2ncc(C(F)(F)F)cc2Cl)cc1 (stereo unspecified),inactive,–
CCCCCCCCCCC(CO)CCCCCCCC (stereo unspecified),inactive,–
OC[C@@H](O)[C@@H](O[C@@H]1O[C@H](CO)[C@H](O)[C@H](O)[C@H]1O)[C@H](O)[C@@H](O)CO,inactive,–
[O-]/[N+](=N\O)c1ccccc1,–,-0.229% (inactive)
CC(C)(C)c1cccc(C(C)(C)C)c1O,inactive,–
COCCOCCOCCO,inactive,–
CC/C=C\C/C=C\C/C=C\CCCCCCCC(=O)O,–,10.1% (inactive)
C[C@]12CC[C@@H]3c4ccc(O)cc4CC[C@H]3[C@@H]1CC[C@@H]2O,inactive,–
CN(C)C,inactive,–
CN(C)/N=N/c1nc[nH]c1C(N)=O,inactive,–
Cc1ccc(C(C)(C)C)cc1,inactive,–
CC/C(=C(/CC)c1ccc(O)cc1)c1ccc(O)cc1,–,-15.5% [at 35.3 µM] (inactive)
C[N+](C)(C)CCO,inactive,–
